We go through 22 compounds from ChEMBL document CHEMBL4296182, “CO-ADD screening of NIH NCI Diversity Set V”.

The structures appear in SMILES notation. For part of these data: Results with a measured potency or affinity are listed apart.

One assay concerns Staphylococcus aureus. The assay can be described thus: Antibacterial activity against Staphylococcus aureus MRSA ATCC 43300 (CO-ADD:GP_020); MIC in CAMBH media using NBS plates, by Resazurin F(560/590). The conditions noted are these: Concentration 20 uM, ASSAY_TEST Inhibition of Bacterial Growth, detection method Resazurin, Fluorescence (ex560/em590), MEDIA CAMHB, plate type 384well, CORNING #3640, time 18 hr. It is filed as functional.

In another assay the test system is Acinetobacter baumannii. The assay can be described thus: Antibacterial activity against Acinetobacter baumannii ATCC 19606 (CO-ADD:GN_034); MIC in CAMBH media using NBS plates, by Resazurin F(560/590). The conditions noted are these: Concentration 20 uM, ASSAY_TEST Inhibition of Bacterial Growth, detection method Resazurin, Fluorescence (ex560/em590), MEDIA CAMHB, plate type 384well, CORNING #3640, time 18 hr. It is filed as functional.

The next assay deals with Escherichia coli. The assay can be described thus: Antibacterial activity against Escherichia coli ATCC 25922 (CO-ADD:GN_001); MIC in CAMBH media using NBS plates, by Resazurin F(560/590). It is filed as functional. The following applies: Concentration 20 uM, ASSAY_TEST Inhibition of Bacterial Growth, detection method Resazurin, Fluorescence (ex560/em590), MEDIA CAMHB, plate type 384well, CORNING #3640, time 18 hr.

In another assay the test system is Klebsiella pneumoniae. The conditions noted are these: Concentration 20 uM; ASSAY_TEST Inhibition of Bacterial Growth; detection method Absorption (OD600); MEDIA CAMHB; plate type 384well; NBS; CORNING #3640; time 18 hr.
Another assay deals with Candida albicans. The conditions noted are these: 20 µM.
Another assay has as its system Cryptococcus neoformans. The following applies: Concentration 20 uM; ASSAY_TEST Inhibition of Fungal Growth; detection method Resazurin; Absorption (OD600-OD570); plate type 384well; NBS; CORNING #3640.

Take `Nc1nc(N)nc(C2C=CCCC2)n1` (configuration not stated): the Inhibition in the assay on Staphylococcus aureus was 1.35%; in the assay on Acinetobacter baumannii it was -5.4%; in the assay on Escherichia coli it was 16.17%; in the assay with Klebsiella pneumoniae, 16.96%; in the assay with Candida albicans, 0.09%; with Cryptococcus neoformans, -8.05%.
For the compound `O=C1OCC/C1=C\c1ccc(O)cc1`, the Inhibition in the assay with Staphylococcus aureus is -0.41%; with Acinetobacter baumannii, -7.68%; in the assay with Escherichia coli it was 4.86%; in the assay on Klebsiella pneumoniae, 11.2%; in the assay with Candida albicans, 3.18%; with Cryptococcus neoformans it was 0.19%.
In the case of `Sc1nc2ccccc2c2ccccc12`, the Inhibition with Staphylococcus aureus was -5.22%; in the assay on Acinetobacter baumannii, -10.6%; with Escherichia coli it was 1.21%; with Klebsiella pneumoniae it was 0.71%; with Candida albicans, 24.1%; with Cryptococcus neoformans, 19.7%.
With `COc1cc(C(=O)c2cocc2C(=O)c2ccc3c(c2)OCO3)cc(OC)c1OC`, the Inhibition in the assay on Staphylococcus aureus was 27.15%; in the assay on Acinetobacter baumannii, -6.33%; in the assay with Escherichia coli it was 12.62%; in the assay on Klebsiella pneumoniae, 6.01%; with Candida albicans, 3.29%; in the assay with Cryptococcus neoformans, 14.1%.
As for `O=C1NC(=O)N2CCSC2(Cc2ccccc2)N1` (configuration not stated), the Inhibition is 11.67% in the assay on Staphylococcus aureus; 11.67% in the assay on Acinetobacter baumannii; -4.61% in the assay with Escherichia coli; 17.33% in the assay on Klebsiella pneumoniae; 4.4% in the assay on Candida albicans; -2.7% with Cryptococcus neoformans.
As to `CCOC(=O)c1cc(-c2ccccc2)nc2ccc(C)cc12` [NEOCINCHOPHEN], the Inhibition in the assay on Staphylococcus aureus is 2.82%; in the assay on Acinetobacter baumannii, 5.48%; in the assay with Escherichia coli, -14.74%; in the assay with Klebsiella pneumoniae, 14.7%; with Candida albicans, 9.92%; in the assay on Cryptococcus neoformans it was 24.59%.
Take `Oc1cc(-c2nn[nH]n2)nc(O)n1`: the Inhibition with Staphylococcus aureus is 15.18%; in the assay with Acinetobacter baumannii, -5.46%; in the assay on Escherichia coli, 13.37%; with Klebsiella pneumoniae it was 14.33%; in the assay on Candida albicans it was 1.84%; with Cryptococcus neoformans, 0.69%.
Turning to `c1ccc2c(c1)[nH]c1c3ccccc3sc21`, the Inhibition in the assay on Staphylococcus aureus is 12.39%; in the assay with Acinetobacter baumannii, -1.18%; in the assay on Escherichia coli, 0.28%; in the assay on Klebsiella pneumoniae, 11.83%; with Candida albicans, 5.08%; in the assay with Cryptococcus neoformans it was -2.59%.
Turning to `O=C(O)c1ccccc1-n1c2ccccc2c2ccccc21`, the Inhibition is 10.38% in the assay on Staphylococcus aureus; 6.58% in the assay on Acinetobacter baumannii; 7.31% in the assay on Escherichia coli; 10.24% in the assay on Klebsiella pneumoniae; 4.15% with Candida albicans; -5.74% with Cryptococcus neoformans.
With `Clc1[nH]cnc2nccc1-2`, the Inhibition with Staphylococcus aureus was 1.4%; in the assay with Acinetobacter baumannii, -14.17%; with Escherichia coli, 0.3%; in the assay with Klebsiella pneumoniae, 29.26%; in the assay on Candida albicans it was 1.22%; in the assay on Cryptococcus neoformans, -2.5%.
With `ClC(Cl)(Cl)C1=Nc2c(nnn2Cc2ccccc2)CN1`, the Inhibition is 1.51% in the assay with Staphylococcus aureus; 7.83% in the assay on Acinetobacter baumannii; 14.39% in the assay on Escherichia coli; 3.07% in the assay on Klebsiella pneumoniae; -3.28% in the assay with Candida albicans; -12.54% with Cryptococcus neoformans.
Regarding `Oc1ccc2ccc3[nH]cnc3c2c1`, the Inhibition was 14.46% in the assay with Staphylococcus aureus; -12.2% with Acinetobacter baumannii; 3.66% in the assay on Escherichia coli; 6.42% in the assay on Klebsiella pneumoniae; -0.74% in the assay with Candida albicans; -8.68% in the assay with Cryptococcus neoformans.
As to `O=S(=O)(c1ccc2c(c1)CCCN2)N1CCC[C@H]2CCCC[C@@H]21`, the Inhibition with Staphylococcus aureus is 4.63%; with Acinetobacter baumannii, -20.33%; with Escherichia coli, 3.15%; in the assay on Klebsiella pneumoniae, 6.75%; in the assay with Candida albicans, 8.6%; in the assay on Cryptococcus neoformans it was -4.42%.
`O=C(Nc1cccc(Cl)c1)Nn1cnnc1`: the Inhibition with Staphylococcus aureus was 17.05%; in the assay with Acinetobacter baumannii, 8.62%; with Escherichia coli, 2.61%; in the assay with Klebsiella pneumoniae, 6%; with Candida albicans, 3.98%; with Cryptococcus neoformans, -3.41%.
Take `Cn1ncc2c(Nc3ccccc3Cl)nc(Cl)nc21`: the Inhibition in the assay on Staphylococcus aureus is 11.91%; with Acinetobacter baumannii, 12.64%; in the assay with Escherichia coli, 1.79%; in the assay on Klebsiella pneumoniae, 7.78%; in the assay on Candida albicans, 7.2%; in the assay with Cryptococcus neoformans it was -6.78%.
Regarding `CCOC(=O)Nc1ccc2nc(Sc3ccc(Cl)cc3)sc2c1`, the Inhibition is 12.84% in the assay on Staphylococcus aureus; 1.81% in the assay with Acinetobacter baumannii; -1.5% with Escherichia coli; 17.17% with Klebsiella pneumoniae; 10.2% with Candida albicans; -3.93% in the assay on Cryptococcus neoformans.
As for `C=CCNC(S)=NCC`, the Inhibition with Staphylococcus aureus was 0.32%; with Acinetobacter baumannii it was -1.02%; with Escherichia coli it was 11.35%; in the assay on Klebsiella pneumoniae, 13%; in the assay with Candida albicans, 0.61%; with Cryptococcus neoformans it was -1.87%.
On to `O=[N+]([O-])c1cc2cccnc2c2ncccc12`, for which the Inhibition in the assay on Staphylococcus aureus was -17.5%; in the assay on Acinetobacter baumannii, -9.82%; in the assay on Escherichia coli, 9.62%; with Klebsiella pneumoniae, 9.1%; with Candida albicans, 0.77%; in the assay on Cryptococcus neoformans, -9.49%.
Regarding `CC(C)(C)n1nc(C2CC2)cc1NC(=O)Nc1ccc(Cl)cc1`, the Inhibition in the assay on Staphylococcus aureus is 0.51%; with Acinetobacter baumannii it was 11.57%; with Escherichia coli, -11.06%; in the assay with Klebsiella pneumoniae, 6.85%; in the assay with Candida albicans, 4.6%; in the assay on Cryptococcus neoformans, 3.95%.
In the case of `CCOC(=O)c1cnc(SCC)nc1O`, the Inhibition was 11.19% in the assay on Staphylococcus aureus; -12.25% in the assay with Acinetobacter baumannii; 0.66% in the assay with Escherichia coli; 10.25% in the assay with Klebsiella pneumoniae; 0.68% in the assay with Candida albicans; -8.17% with Cryptococcus neoformans.
Take `CN1C(=C=Cc2cc(I)c(O)c(I)c2)C(C)(C)c2ccccc21`: the Inhibition with Staphylococcus aureus is 20.66%; in the assay with Acinetobacter baumannii it was 1.84%; in the assay with Escherichia coli, 10.92%; in the assay with Klebsiella pneumoniae, 7.2%; in the assay on Candida albicans, 6.34%; in the assay on Cryptococcus neoformans, 5.51%.
As to `CN(C)C(=S)/N=c1\ssc(=S)n1Cc1ccco1`, the Inhibition with Staphylococcus aureus amounted to 13.2%; in the assay on Acinetobacter baumannii, 6.63%; in the assay with Escherichia coli, 0.6%; with Klebsiella pneumoniae it was 0.81%; in the assay on Candida albicans, 2.24%; with Cryptococcus neoformans, 5.1%.
